Pol kappa inh: qHTS for Inhibitors of Polymerase Kappa. AID 588579, 2011. 0.53% of 400,000 active. purified Pol kappa, fluorescent DNA synthesis assay, 10 min. Potency, µM (series often up to 107 µM), without a hit: at the top dose activity, negative = inhibition, hits mostly inhibitors. DNA polymerase kappa (Homo sapiens), Q9UBT6; further: potency means the concentration at half of the fitted maximal effect; on the % scale 0 is the no-effect control and ±100 the full control effect
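Readout: fluorescence, taken kinetically at 0 and 10 min. Conditions: 10 nM Pol kappa, 15 min RT compound preincubation, 50 nM substrate final. Controls: enzyme-free buffer wells.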
POLH inh: qHTS for Inhibitors of Polymerase Eta. Potency, µM (titrated, usually from 114 µM), inactives show top-dose activity change, negative = inhibition, usual class: inhibitors. DNA polymerase eta (Homo sapiens), Q9Y253. 1.2% of 390,000 active. recombinant Pol eta, fluorescent DNA replication assay; further: potency means the concentration at half of the fitted maximal effect; on the % scale 0 is the no-effect control and ±100 the full control effect
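Fluorescent replication assay: 50 nM final substrate added after a 15 min room-temperature compound preincubation with 10 nM enzyme. Signal taken at 0 min and again at 10 min.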
PI5P4K alpha inh: qHTS for Inhibitors of phosphatidylinositol 5-phosphate 4-kinase (PI5P4K); max response, %; Phosphatidylinositol 5-phosphate 4-kinase type-2 alpha (Homo sapiens), P48426; AID 652105, 2013; 1.2% of 330,000 active; PI5P4Kalpha enzyme, ADP-Glo luminescence, 60 min; hits give low values; active means max response of -50% or lower; inconclusive means between -30% and -50%; inactive means -30% or higher; further: value at the top dose of about 77 µM; on the % scale 0 is the no-effect control and ±100 the full control effect
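Luminescence from ADP-Glo served as readout of PI5P4Kalpha activity in a qHTS format. Reaction: enzyme, substrate, compound, ATP at 5 microM final, 60 min at RT.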
Pol iota inh: qHTS for Inhibitors of Polymerase Iota. DNA polymerase iota (Homo sapiens), Q9UNA4. Pol iota fluorescent replication assay, 10 min. 1% of 390,000 active. Potency, µM (highest dose often 115 µM), for inactives: at the top dose activity, negative = inhibition, usual class: inhibitors. AID 588590, 2011; further: potency means the concentration at half of the fitted maximal effect
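Pol iota at 10 nM preincubated 15 min with compounds at room temperature; reaction started with fluorescent substrate, 50 nM final. Fluorescence read kinetically at 0 and 10 min; buffer-only wells as negative control.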
WRN inhibitor: qHTS for Inhibitors of WRN Helicase; WRN helicase unwinding, fluorescent forked duplex, kinetic; Bifunctional 3'-5' exonuclease/ATP-dependent helicase WRN (Homo sapiens), Q14191; Potency, µM (highest dose often 114 µM), inactives show top-dose activity change, negative = inhibition, actives largely listed as inhibitors; 0.46% of 360,000 active; further: potency means the concentration at half of the fitted maximal effect; on the % scale 0 is the no-effect control and ±100 the full control effect; nearly all actives have a fitted effect of over 55% in size
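WRN at 20 nM final was preincubated with compound for 15 min at room temperature; reaction started with 100 nM forked duplex oligonucleotide carrying fluorophore and quencher plus 2 mM ATP (final). Unwinding followed kinetically by red fluorescence (ex 525/em 598 nm).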
Pol beta inh: qHTS Assay for Inhibitors of DNA Polymerase Beta. P06746. Pol beta primer extension/strand displacement, fluorescence kinetic. Potency, µM (highest dose often 114 µM), for inactives: top-dose activity change, negative = inhibition, hits mostly inhibitors. 1.3% of 340,000 active. AID 485314, 2010; further: potency means the concentration at half of the fitted maximal effect; on the % scale 0 is the no-effect control and ±100 the full control effect
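Pol beta (10 nM) and compounds were preincubated 15 min at room temperature, then 50 nM substrate (final) started primer extension/strand displacement. Reads were taken at 0 and 10 min; concentration-response data were fitted to a four-parameter Hill equation.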
Active calls of the source: *; ? = inconclusive; nt = no result shown; [ ] = another dose, or the depositor's remark. Compounds with a hit are over-represented: about 2.8% of the library has one in this group of screens. Unless noted, the call rests on the fitted dose curve; in most records, active means well fitted curve in the direction sought with a large enough effect; inconclusive means small, poorly fitted or top-dose-only effect, or another doubt; inactive means no such curve, though single readings can be large; an effect the other way counts as inactive or inconclusive.

SMILES	Pol kappa inh	POLH inh	PI5P4K alpha inh	Pol iota inh	WRN inhibitor	Pol beta inh
CC(=O)OCC1=C(C(=O)OC(C)(C)C)N2C(=O)[C@@H](NC(=O)Cc3ccccc3)[C@H]2SC1	?	?	-51.0*	31.6µM*	-28.2%	nt
CCN(c1ccccc1)S(=O)(=O)c1ccc(Oc2ccccc2C(C)=O)nc1	0.6%	-25.2%	0.2	2.5%	3.4%	nt
Cc1cccc(OCC(=O)Nc2ccccc2OCc2cc(=O)n3ccccc3n2)c1	1.3%[60.1 µM]	-17.4%	nt	32.8%	nt	11.4%
C=CCN1CCN(C(c2ccccc2)c2nnnn2CCC(C)C)CC1 (stereo unspecified)	-13.1%	2.2%	-58.9*	?	?	2.9%
COc1ccc(NC(=O)CN(C)C2=NS(=O)(=O)c3ccccc32)cc1Cl	-2.0%	-15.7%	1.5	31.7%	-2.0%	nt
O=C1NC(=S)SC1=Cc1ccccc1Cl	-12.1%	-1.7%	-79.4*	?	-33.7%	nt
COc1ccc(/C=C(\C#N)C(=O)Nc2cccc3ncccc23)cc1OC	-12.5%	-6.2%	-1.4	5.7%	-3.9%	-1.8%
S=C1NC2=C(CCC/C2=C\c2ccc(Cl)cc2)C(c2ccc(Cl)cc2)N1 (stereo unspecified)	-5.8%	-13.4%	-14.2	171.3%	-28.8%	-18.9%
CCCCN(C)C(=O)c1ccc(Nc2nc(C(N)Cc3ccc(C(F)(F)F)cc3)cs2)nc1 (stereo unspecified)	nt	nt	-15.0	nt	-11.1%	nt
COc1ccc(Br)cc1CNc1ccc(O)cc1	-11.3%	6.5%	-29.2	2.82µM*	-12.4%[57.1 µM]	3.4%
O=c1c(-c2ccc(O)cc2)coc2cc(O)cc(O)c12	-14.5%[60.1 µM]	-1.2%[57.1 µM]	-4.2	-0.6%[58.9 µM]	-1.0%	?
COCc1cccc(-c2csc(C(O)c3ccccc3)n2)c1 (stereo unspecified)	nt	nt	-4.1	nt	-5.6%	nt
COc1cccc(-n2nnnc2S(C)(=O)=O)c1	-15.6%	-4.4%	0.9	14.2%	50.1µM*	7.7%
CC1CN(S(=O)(=O)c2ccc(C(=O)N(C)C3CCCCC3)cc2)CC(C)O1 (stereo unspecified)	-2.3%	-5.1%	-2.9	70.9%	-1.0%	nt
COc1cccc(C(NC(C)=O)c2nc(-c3ccc4c(c3)OCO4)cs2)c1 (stereo unspecified)	nt	nt	-3.1	nt	2.9%	nt
COc1ccc(NC(=O)c2oc3ccccc3c2NC(=O)c2cc(C)cc(C)c2)c(OC)c1	5.9%	-15.2%	nt	26.0%	nt	27.0%
CCc1ccc(NC(=O)CS(=O)CC(=O)Nc2ccc(F)cc2F)cc1 (stereo unspecified)	-21.7%	-4.3%	nt	?	-9.4%	39.8µM*
CCOc1ccccc1C(=O)N/N=C/c1ccoc1	-28.3%	-20.4%	?	79.4µM*	5.7%[11.6 µM]	20µM*
Cc1ccc(NC(=O)c2cn3c4c(ccc(Cl)c4c2=O)OC(C)C3)c(C)c1 (stereo unspecified)	-4.9%	-4.4%	nt	-16.8%	nt	21.5%
CN(Cc1ccccc1)S(=O)(=O)c1ccc2[nH]c(=O)ccc2c1	-17.4%	-8.5%	-27.3	?	-4.6%	31.6µM*
Cc1cccc(N(C)S(=O)(=O)c2ccc3c(c2)C(C)(C)C(=O)N3C)c1	?	?	-18.6	?	-22.4%	22.4µM*
CCn1c(SCc2nc3sc(C(=O)O)c(C)c3c(=O)[nH]2)nnc1-c1ccc(Cl)cc1	-22.0%	?	-55.8*	70.5%	-18.3%	?
C=CS(=O)(=O)c1c2cc(OC)ccc2nc2ccc(OC)cc12	-22.3%	?	-17.7	28.2µM*	?	nt
